# Laboratory results published in PubChem BioAssay.
# Activity calls are given as the source filed them.
# Assay: probe aCHRDL2 binding to arrayed compounds – biochemical, biotinylated probe, 635/667 nm fluorescence, primary screen (AID 1100)
# Settings: small-molecule microarray, higher = more signal
row,Structure (SMILES),composite z-score
1,C=CCC(OC(C)=O)[C@@H]1[C@@H](N(Cc2cccc3ccccc23)C(=O)c2ccc(C)cc2)c2cc(OCCCO)ccc2N1C(=O)c1ccc(-c2ccccc2)cc1 (stereo partly drawn),0.322
2,C=CCN1C(=O)[C@]2(O[C@H](CCn3cc(CCO)nn3)[C@@H]([Si](C)(C)c3ccc(OC)cc3)[C@@H]2C)c2cc(NC(=O)c3ccc(OC)cc3)ccc21,0.794
3,CC(=O)NCCCC[C@@H]1NC(=O)[C@@H]2C[C@H](C(=O)NCCCCCCN(C)C)[C@H](c3ccc(O)cc3)N2C1=O,0.117
4,CO[C@@H]1COC(=O)[C@H](COCc2ccccc2)NC(=O)CC=C[C@@H](C)[C@H](OC)COC(=O)[C@H](COCc2ccccc2)NC(=O)CC=C[C@H]1C,-0.942
5,COCCOC(=O)N1C(=O)[C@@]2(c3ccccc31)[C@H](C(=O)N1CCc3cc(OC)c(OC)cc3C1)[C@H]1C(=O)O[C@H](c3ccccc3)[C@H](c3ccccc3)N1[C@@H]2c1ccccc1OCCO,0.339
6,C=C(CCCC)/C(=C/C[C@@H](OC(=O)c1ccncc1)c1cccc(OCCO)c1)c1cc(C(=O)OC)ccc1OC,0.273
7,C#CCCCON=C1C[C@@H](O)[C@@H](O)[C@@H]2[C@@H]3C(=O)N(Cc4ccc5c(c4)OCO5)C(=O)[C@@H]3CC[C@@H]12,0.0822

# Assay: change in splice reporter luminescence, either direction, cell-based, HEK293, spliceosome inhibition project, primary screen (AID 1101);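 also: HEK293 cells carrying a splicing-competent luciferase reporter gene; test concentration not given here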
# Settings: HEK293 splicing luciferase reporter, 24 h, higher = more signal, called active from +8 up or from −8 down
row,Structure (SMILES),z-score
1,O=C1C2C=CC(C(O)Cc3ccccc3)N(Nc3ccc([N+](=O)[O-])cc3)C2C(=O)N1c1ccccc1 (stereo not drawn),0.843 (inactive)
2,CC(C)C[C@@H]1NC(=O)[C@H](CC(C)C)NC(=O)[C@@]23C(=O)N[C@@H](Cc4ccccc4)C2[C@H](C)[C@@]2(C)O[C@H]2C3/C=C/CC/C=C/CNC1=O (stereo partly drawn),-0.218 (inactive)
3,COC(=O)[C@@]1(Cc2ccccc2CN=[N+]=[N-])N=C(c2ccc(OCCCO)cc2)O[C@H]1c1ccccc1N=[N+]=[N-],-0.298 (inactive)
4,CCOC(=O)C[C@H]1[C@H](OC(=O)Cc2ccc3c(c2)OCO3)[C@@H](NC(=O)c2ccc3ccccc3c2)c2cc(OCCCO)ccc2N1C(=O)Cc1ccc(OC)cc1,-1.83 (inactive)
5,C[N+](C)(C)CCCCNC(=O)[C@H]1C[C@H]2C(=O)NCC(=O)N2[C@H]1c1cccc(OCCO)c1,0.589 (inactive)
6,C=C(/C(=C/C[C@@H](OC(=O)c1ccncc1)c1ccc(CO)o1)c1cnc2ccccc2c1)C(C)C,0.168 (inactive)
7,CCCNC(=O)[C@@]1(Sc2ccc(C)cc2)CC(=O)N(Cc2ccccc2Cl)[C@@H]1c1ccc(CO)cc1,-2.31 (inactive)
8,COC(=O)Cn1c(C(=O)N2CCCC2)cc2c1C[C@H]1CN(C(=O)c3ccccc3)[C@@](Cc3ccccc3)(C(=O)OC)[C@@H]21,0.309 (inactive)
9,NC(=O)NCC#Cc1ccc2c(c1)[C@]1(C(=O)N2)[C@H](C(=O)N2CCCCCCC2)[C@H]2C(=O)O[C@H](c3ccccc3)[C@H](c3ccccc3)N2[C@@H]1c1ccccc1OCCO,0.0838 (inactive)
10,Cc1ccc(S[C@]2(C(=O)NCCCN(C)C)CC(=O)N(C3CCCCC3)[C@@H]2c2ccc(CO)cc2I)cc1,-1.31 (inactive)
11,CCN1C(C)=C(C(=O)OC)[C@@H](c2ccccc2)N2C(=O)[C@@]3(C(=O)OC)O[C@@]12[C@@H]1C(=O)N(C)C(=O)[C@@H]13,-0.997 (inactive)
12,CO[C@H]1COC(=O)[C@H](C)NC(=O)CC=C[C@@H](C)[C@H](NS(=O)(=O)c2ccc(C)cc2)COC(=O)CC=C[C@@H]1C,-0.489 (inactive)
13,Cc1ccc(S(=O)(=O)N[C@H]2COC(=O)CC=C[C@H](C)COC(=O)N[C@@H](C)C(=O)CC=C[C@@H]2C)cc1,-0.381 (inactive)
14,CN1C2C=C(c3ccc(CO)cc3)C(C3C(=O)N(C(N)=O)C(=O)C32)C1c1cccs1 (stereo not drawn),-0.795 (inactive)
15,CCCC=C(CCC)[C@@H](NS(=O)(=O)c1ccc(C(F)(F)F)cc1)c1ccc(-c2ccccc2)cc1,-1.69 (inactive)
16,CO[C@H]1COC(=O)[C@@H](C)NC(=O)CC=C[C@@H](C)[C@H](OC)COC(=O)CC=C[C@@H]1C,-1.59 (inactive)
17,C=CCC(OC(C)=O)[C@@H]1[C@@H](N(Cc2cc3ccccc3o2)C(=O)Cc2ccc(F)cc2)c2cc(OCCCO)ccc2N1C(=O)c1ccc(-c2ccccc2)cc1 (stereo partly drawn),-1.05 (inactive)
18,Cc1ccc(N2C(=O)c3ccccc3[C@@H](C(=O)NCc3ccccc3)[C@@H]2c2ccc(CO)cc2)nc1,-1.47 (inactive)

row,Structure (SMILES),z-score
1,CCCC[C@@H]1C[C@H]1[C@@H](NC(=O)c1ccccc1)c1ccccc1C(F)(F)F,-0.261 (inactive)
2,CN1C(=O)C2C=CC(C(O)c3ccc(N(C)C)cc3)N(Nc3ccc([N+](=O)[O-])cc3[N+](=O)[O-])C2C1=O (stereo not drawn),1.16 (inactive)
3,O=C1C2C=CC(C(O)C#Cc3ccccc3)N(Nc3ccccc3)C2C(=O)N1c1ccccc1 (stereo not drawn),0.287 (inactive)
4,Cc1ccc(S[C@]2(C(=O)NCCN3CCOCC3)CC(=O)N(C3Cc4ccccc4C3)[C@@H]2c2ccc(CO)cc2I)cc1,-1.16 (inactive)
5,O=C1O[C@@H](c2ccccc2)[C@@H](c2ccccc2)N2[C@@H](c3ccc(O)cc3)[C@]3(C(=O)Nc4ccccc43)[C@@H](C(=O)N3CCN(c4ncccn4)CC3)[C@H]12,-0.547 (inactive)
6,C=CC[C@]1(C(=O)NCC(O)CO)N=C(c2ccc(OCCCO)cc2)O[C@H]1c1ccccc1 (stereo partly drawn),0.164 (inactive)
7,CC[C@@H]1C=C(C(=O)O)[C@H](c2ccccc2)N1S(=O)(=O)c1ccc([N+](=O)[O-])cc1,-0.812 (inactive)
8,CN1CCC(CCCO)=CC1C1CC1 (stereo not drawn),-1.18 (inactive)
9,C=CC[C@]1(C(=O)N2CCCCC2)N=C(c2ccc(OCCCO)cc2)O[C@H]1c1ccccc1N=[N+]=[N-],-0.461 (inactive)
10,COc1cccc([C@@H]2[C@@H](C)CC[C@H]3C(=O)N4[C@H](c5cccc(OC)c5)[C@@H](C)CC[C@H]4C(=O)N23)c1,-1.59 (inactive)
11,COCCOC(=O)N1C(=O)[C@@]2(c3cc(C#CC4=CCCCC4)ccc31)[C@H](c1ccc(O)cc1)N1[C@H](c3ccccc3)[C@H](c3ccccc3)OC(=O)[C@H]1[C@@H]2C(=O)N1CCCCCCC1,-0.476 (inactive)
12,C=CCC(OC(C)=O)[C@@H]1[C@@H](N(Cc2cccc3ccccc23)C(=O)c2ccc(C)cc2)c2cc(OCCCO)ccc2N1C(=O)c1ccc(-c2ccccc2)cc1 (stereo partly drawn),-1.15 (inactive)
13,C=CCN1C(=O)[C@]2(O[C@H](CCn3cc(CCO)nn3)[C@@H]([Si](C)(C)c3ccc(OC)cc3)[C@@H]2C)c2cc(NC(=O)c3ccc(OC)cc3)ccc21,0.0559 (inactive)
14,CC(=O)NCCCC[C@@H]1NC(=O)[C@@H]2C[C@H](C(=O)NCCCCCCN(C)C)[C@H](c3ccc(O)cc3)N2C1=O,-1.45 (inactive)
15,CO[C@@H]1COC(=O)[C@H](COCc2ccccc2)NC(=O)CC=C[C@@H](C)[C@H](OC)COC(=O)[C@H](COCc2ccccc2)NC(=O)CC=C[C@H]1C,-0.923 (inactive)
16,COCCOC(=O)N1C(=O)[C@@]2(c3ccccc31)[C@H](C(=O)N1CCc3cc(OC)c(OC)cc3C1)[C@H]1C(=O)O[C@H](c3ccccc3)[C@H](c3ccccc3)N1[C@@H]2c1ccccc1OCCO,-0.237 (inactive)
17,C=C(CCCC)/C(=C/C[C@@H](OC(=O)c1ccncc1)c1cccc(OCCO)c1)c1cc(C(=O)OC)ccc1OC,0.151 (inactive)
18,C#CCCCON=C1C[C@@H](O)[C@@H](O)[C@@H]2[C@@H]3C(=O)N(Cc4ccc5c(c4)OCO5)C(=O)[C@@H]3CC[C@@H]12,-0.117 (inactive)
